Test results from PubChem BioAssay (NCATS).
Records with an inconclusive call do not appear. Entries that show only a call come without a potency. Activity calls are given as the source filed them. Unless noted, calls come from the whole dose curve; as a rule, active = well fitted curve in the direction sought with a large enough effect; inconclusive = small, poorly fitted or top-dose-only effect, or another doubt; inactive = no such curve, though single readings can be large; an effect the other way counts as inactive or inconclusive.

How the values were obtained:
[1] = molecular target: Ubiquitin carboxyl-terminal hydrolase 1 (Homo sapiens) (UniProt O94782); experiment: Inhibitors of USP1/UAF1: Pilot qHTS (AID 504865); note: nearly all actives have a fitted effect of over 35% in size; note: potency is the fitted concentration of half-maximal effect
Sequence of Ubiquitin carboxyl-terminal hydrolase 1 (Homo sapiens) (O94782 whole entry, looked up): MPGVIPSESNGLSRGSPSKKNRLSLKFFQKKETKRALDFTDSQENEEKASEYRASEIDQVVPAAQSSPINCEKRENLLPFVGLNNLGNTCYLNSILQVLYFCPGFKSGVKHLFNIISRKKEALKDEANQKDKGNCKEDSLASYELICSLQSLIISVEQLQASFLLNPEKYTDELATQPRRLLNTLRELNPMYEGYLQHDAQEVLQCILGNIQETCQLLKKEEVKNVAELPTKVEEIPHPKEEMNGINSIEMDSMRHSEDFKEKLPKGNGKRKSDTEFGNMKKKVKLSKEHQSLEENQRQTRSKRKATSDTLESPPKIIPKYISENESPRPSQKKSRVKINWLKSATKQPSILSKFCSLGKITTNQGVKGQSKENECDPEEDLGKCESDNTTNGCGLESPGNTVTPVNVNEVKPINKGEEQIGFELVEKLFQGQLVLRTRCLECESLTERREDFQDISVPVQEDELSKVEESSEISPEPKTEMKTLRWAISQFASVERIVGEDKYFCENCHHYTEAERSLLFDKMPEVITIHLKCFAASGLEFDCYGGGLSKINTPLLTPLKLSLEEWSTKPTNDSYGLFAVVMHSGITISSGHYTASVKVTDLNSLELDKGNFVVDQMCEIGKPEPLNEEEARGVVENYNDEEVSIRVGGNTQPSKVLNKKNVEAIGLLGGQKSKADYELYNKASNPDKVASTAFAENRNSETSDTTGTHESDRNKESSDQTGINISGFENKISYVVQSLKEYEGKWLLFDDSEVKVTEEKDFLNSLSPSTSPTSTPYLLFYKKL
Summary of the method: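 1nM USP1/UAF1 + cpd, 15 min RT; start w/ Ub-Rho 150nM final; kinetic FL 480/540 nm, 6 reads q60 s. Buffer 50mM HEPES pH 7.8, 0.5mM EDTA, 1mM TCEP, 0.01% Tween-20, 0.1 mg/ml BSA.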

[2] = Nrf2 qHTS screen for inhibitors: Validation (AID 493153; active = well fitted inhibition curve with a large enough effect in the main read-out, with a control signal flat, not every such curve was filed as active); details: viability change: measured here: cytotoxicity max response
Summary of the method: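 A549 ARE_Fluc, 5% FBS OPTI-MEM; cpd titration, 18-24 h, 37°C/5% CO2. Read 1: CellTiter-Fluor (Ex 405/Em 525), cytotox. Read 2: luciferase lum, Nrf2 activity.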

[3] = qHTS for Inhibitors of Cell Surface uPA Generation: Validation Assay (AID 493164);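 note: RAW 264.7 macrophage cells exposed to compound for 18 h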
Summary of the method: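 ATP-Lite luminescence read-out: ATP remains high when uPA activity-dependent LF translocation into the cytoplasm is blocked. RAW 264.7 cells, 18 h compound exposure at 37 C; 7-point titration, 2.45 nM to 38.3 uM final.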

[4] = molecular target: Galactokinase (Homo sapiens) (UniProt P51570); experiment: qHTS Validation Assay for Inhibitors of Human Galactokinase (GALK) (AID 493189)
Sequence of Galactokinase (Homo sapiens) (P51570 whole entry, looked up): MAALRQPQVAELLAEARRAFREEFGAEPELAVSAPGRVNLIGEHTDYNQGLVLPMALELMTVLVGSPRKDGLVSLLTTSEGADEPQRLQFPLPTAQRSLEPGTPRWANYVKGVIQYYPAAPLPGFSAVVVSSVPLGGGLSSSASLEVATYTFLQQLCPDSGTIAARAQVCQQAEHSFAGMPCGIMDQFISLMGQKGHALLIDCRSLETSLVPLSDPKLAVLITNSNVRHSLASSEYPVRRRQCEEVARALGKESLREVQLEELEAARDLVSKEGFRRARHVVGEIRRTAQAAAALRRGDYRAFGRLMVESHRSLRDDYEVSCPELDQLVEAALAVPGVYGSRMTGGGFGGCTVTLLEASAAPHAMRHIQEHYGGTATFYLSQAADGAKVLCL
Summary of the method: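 Luminescence from leftover ATP (Kinase-Glo Plus, 10 min) served as read-out after a 1 h room-temperature reaction of 5 nM GALK, 100 uM galactose and 35 uM ATP at pH8.0.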

[5] = Validation screen for small molecules that induce DNA re-replication in SW480 colon adenocarcinoma cells (AID 504364)
Summary of the method: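 Image-based qHTS: compounds were incubated with SW480 cells for 48 hr, nuclei stained with Hoechst, and per-nucleus fluorescence intensity scanned to flag cells with excess DNA content.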

[6] = molecular target: Peptidyl-prolyl cis-trans isomerase NIMA-interacting 1 (Homo sapiens) (UniProt Q13526); experiment: qHTS Validation Assay to Find Inhibitors of Pin1 (AID 504536; active = well fitted inhibition curve with a large enough effect in the polarisation, with a control signal flat, not every such curve was filed as active; the % refers to the polarisation)
Sequence of Peptidyl-prolyl cis-trans isomerase NIMA-interacting 1 (Homo sapiens) (Q13526 whole entry, looked up): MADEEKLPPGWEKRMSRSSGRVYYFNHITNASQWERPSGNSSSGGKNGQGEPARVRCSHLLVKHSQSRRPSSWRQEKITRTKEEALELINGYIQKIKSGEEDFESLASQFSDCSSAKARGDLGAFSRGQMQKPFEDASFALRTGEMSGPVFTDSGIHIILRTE
Summary of the method: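 Fluorescence polarization competition: compounds (titration) displace HiFluor-488-labeled Pin1-1b peptide from Pin1 (0.3 uM final) in pH 7.5 HEPES buffer with DTT, 10 min at room temperature; %Activity normalized to no-enzyme wells, curves fitted.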

[7] = molecular target: Phosphoglycerate kinase, glycosomal (Trypanosoma brucei brucei) (UniProt P07378); experiment: qHTS Validation Assay to Find Inhibitors of Phosphoglycerate Kinase (AID 504547)
Sequence of Phosphoglycerate kinase, glycosomal (Trypanosoma brucei brucei) (P07378 whole entry, looked up): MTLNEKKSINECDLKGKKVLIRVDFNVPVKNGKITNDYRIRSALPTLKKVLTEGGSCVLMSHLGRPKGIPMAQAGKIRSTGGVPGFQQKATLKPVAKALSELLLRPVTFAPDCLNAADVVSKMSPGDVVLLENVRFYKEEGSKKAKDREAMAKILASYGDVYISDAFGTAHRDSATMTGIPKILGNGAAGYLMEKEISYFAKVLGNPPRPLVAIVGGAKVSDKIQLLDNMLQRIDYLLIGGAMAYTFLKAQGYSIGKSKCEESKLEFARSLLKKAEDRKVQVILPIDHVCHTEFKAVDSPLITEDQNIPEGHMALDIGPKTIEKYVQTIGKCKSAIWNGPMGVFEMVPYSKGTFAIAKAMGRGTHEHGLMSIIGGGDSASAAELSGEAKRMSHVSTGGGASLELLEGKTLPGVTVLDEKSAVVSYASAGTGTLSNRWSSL
Description: NIH Molecular Libraries Probe Production Network [MLPCN]
NIH Chemical Genomics Center [NCGC]
PI Name: Malcolm Walkinshaw, University of Edinburgh
Several species of the Trypanosomatidae family of parasitic protozoans cause a spectrum of diseases
throughout the tropical and subtropical world. Sleeping sickness, caused by two subspecies of Trypanosoma brucei, is endemic to areas of sub-Saharan Africa, while Chagas disease, a manifestation of Trypanosoma cruzi infection, is prevalent throughout Central and South America. In addition, many species of Leishmania are responsible for a range of cutaneous and visceral diseases, causing ulcers, destructive lesions and kalaazar, a lethal infection of the viscera. Collectively, these organisms infect 30 million people worldwide (~500 million live in endemic areas), and account for ~130,000 deaths annually. […]
Briefly, 3ul of substrate/PGK buffer (columns 1,2,5-48) are dispensed into Greiner white solid bottom 1536-well assay plates; columns 3-4 receive only TEA buffer as 0x PGK controls. […] Kinase-Glo Plus reagent is added (2ul) and plates incubated for 10 minutes, before being transferred to a ViewLux high-throughput CCD imager (PerkinElmer) wherein single end-point measurements of luminescence are acquired using a clear filter. […]

[8] = qHTS for Inhibitors of ATXN expression: Validation of Cytotoxic Assay (AID 588349)
Summary of the method: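 Titrated compounds are added to cultured HEK293 cells, which are then held at 37 degrees C for 72 hr; loss of intracellular ATP, measured with CellTiter Glo, indicates toxicity.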

[9] = qHTS for Inhibitors of ATXN expression: Validation (AID 588378); note: series mostly up to about 57 µM; nearly all actives have a fitted effect of over 75% in size
Summary of the method: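 Cells: HEK293-ATXN2-FFLuc, phenol-red free DMEM, 2 h attachment. Compound pin-transfer, 24 h, 37 degrees C, 5% CO2. CellTiter-Fluor 30 min, Ex405/Em525; Bright-Glo 5 min, luminescence 2 s exposure.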

[10] = molecular target: DNA dC->dU-editing enzyme APOBEC-3G (Homo sapiens) (UniProt Q9HC16); experiment: qHTS for inhibitors of Vif-A3G interactions: Validation (AID 588379)
Sequence of DNA dC->dU-editing enzyme APOBEC-3G (Homo sapiens) (Q9HC16 whole entry, looked up): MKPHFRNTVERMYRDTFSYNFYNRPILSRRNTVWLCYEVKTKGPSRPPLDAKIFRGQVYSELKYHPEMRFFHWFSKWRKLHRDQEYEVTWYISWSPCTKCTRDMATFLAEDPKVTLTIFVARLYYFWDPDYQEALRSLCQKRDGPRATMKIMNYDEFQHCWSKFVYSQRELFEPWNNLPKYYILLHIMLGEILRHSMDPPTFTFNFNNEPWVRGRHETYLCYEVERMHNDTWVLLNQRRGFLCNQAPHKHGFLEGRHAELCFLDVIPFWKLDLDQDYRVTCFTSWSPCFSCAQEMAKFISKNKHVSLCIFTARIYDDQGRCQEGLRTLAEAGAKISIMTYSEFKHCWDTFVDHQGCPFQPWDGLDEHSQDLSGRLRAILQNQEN
Summary of the method: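 Yellow fluorescence (Ex 488, Em 500-530) of Vif-coexpressing HeLa A3G-eYFP cells, scanned by Acumen cytometer, reports blocked A3G degradation. Cells plated at 700/well overnight at 37 deg C before compound addition, then a further overnight compound incubation at 37 deg C.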

Question: With `COC(=O)C1=C(C)NC(C)=C(C(=O)OCCN2CCN(C(c3ccccc3)c3ccccc3)CC2)C1c1cccc([N+](=O)[O-])c1` (stereo not drawn) as the compound, how does the Potency [1] read?
Answer: inactive

Question: With `Nc1ccc(S(=O)(=O)Nc2ncccn2)cc1` as the compound, how does the Potency [1] read?
Answer: inactive

Question: Which results are given for `O=c1c2ccccc2nc2n1CCc1c-2[nH]c2ccccc12`?
Answer: outcome [2]: inactive; viability change [2]: -3.53%; outcome [3]: inactive; outcome [4]: inactive; outcome [5]: inactive; outcome [6]: inactive; outcome [7]: inactive; Potency [1]: inactive; outcome [8]: inactive; outcome [9]: inactive

Question: Which Potency [1] does the source give for `C[C@H]1C[C@@H]2[C@@H]([C@@H](O)C[C@@]3(C)[C@H]2CC[C@]3(O)C(=O)CO)[C@@]2(C)C=CC(=O)C=C12` here?
Answer: inactive

Question: With `O=c1[nH]c(=O)n(C2CCCO2)cc1F` (stereo not drawn) as the compound, how does the Potency [1] read?
Answer: inactive

Question: Which Potency [1] does the source give for `COC(=O)C[C@](O)(CCCC(C)(C)O)C(=O)O[C@@H]1C(OC)=C[C@]23CCCN2CCc2cc4c(cc2[C@H]13)OCO4` here?
Answer: inactive

Question: What about the outcome [10] of the same compound?
Answer: inactive

Question: With `CC=CC1=C(C(=O)O)N2C(=O)[C@H](NC(=O)[C@H](N)c3ccc(O)cc3)[C@@H]2SC1` as the compound, how does the Potency [1] read?
Answer: inactive

Question: Which Potency [1] does the source give for `COc1c(N2C[C@@H]3CCCN[C@H]3C2)c(F)cc2c(=O)c(C(=O)O)cn(C3CC3)c12` here?
Answer: inactive

Question: Which Potency [1] does the source give for `COc1cc(C(=O)NS(=O)(=O)c2ccccc2C)ccc1Cc1cn(C)c2ccc(NC(=O)OC3CCCC3)cc12` here?
Answer: 35.5 µM (active)

Question: For `Nc1ccn([C@@H]2O[C@H](CO)[C@H](O)C2(F)F)c(=O)n1`, which Potency [1] is on record?
Answer: inactive

Question: Which Potency [1] does the source give for `O=C(O)CO.[NH2-].[NH2-].[Pt+2]` here?
Answer: inactive

Question: Which Potency [1] does the source give for `CC[C@@]1(O)C(=O)OCc2c1cc1n(c2=O)Cc2cc3cc(O)ccc3nc2-1` here?
Answer: inactive

Question: Which Potency [1] does the source give for `CC1(C)O[C@@H]2C[C@@H]3[C@H]4C[C@@H](F)C5=CC(=O)C=C[C@]5(C)[C@@]4(F)[C@@H](O)C[C@]3(C)[C@]2(C(=O)CO)O1` here?
Answer: inactive
